Source: PubChem BioAssay (Tox21)
Inconclusive results are not listed. A call without a number means that no potency is given here. A number with no mark means an inactive call. Calls of active or inactive are those of the source. Unless noted, calls follow the shape of the full dose curve.

Legend:
[1] = qHTS assay to identify small molecule agonists of the peroxisome proliferator-activated receptor delta (PPARd) signaling pathway - cell viability counter screen (AID 743211; active = well fitted curve in the direction sought with a large enough effect in the repeat runs; an effect the other way counts as inactive or inconclusive; also: nearly all actives have a fitted effect of over 55% in size)
How it was run: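 In the same wells used for beta-lactamase reporter measurement, cytotoxicity is scored by CellTiter-Glo. HEK293H PPARd-bla cells receive compound for 17 h at 37C following a 5 h settling period.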

[2] = biological target: Peroxisome proliferator-activated receptor delta (Homo sapiens) (UniProt Q03181); experiment: qHTS assay to identify small molecule agonists of the peroxisome proliferator-activated receptor delta (PPARd) signaling pathway (AID 743212)
Sequence of Peroxisome proliferator-activated receptor delta (Homo sapiens) (Q03181 whole entry, looked up): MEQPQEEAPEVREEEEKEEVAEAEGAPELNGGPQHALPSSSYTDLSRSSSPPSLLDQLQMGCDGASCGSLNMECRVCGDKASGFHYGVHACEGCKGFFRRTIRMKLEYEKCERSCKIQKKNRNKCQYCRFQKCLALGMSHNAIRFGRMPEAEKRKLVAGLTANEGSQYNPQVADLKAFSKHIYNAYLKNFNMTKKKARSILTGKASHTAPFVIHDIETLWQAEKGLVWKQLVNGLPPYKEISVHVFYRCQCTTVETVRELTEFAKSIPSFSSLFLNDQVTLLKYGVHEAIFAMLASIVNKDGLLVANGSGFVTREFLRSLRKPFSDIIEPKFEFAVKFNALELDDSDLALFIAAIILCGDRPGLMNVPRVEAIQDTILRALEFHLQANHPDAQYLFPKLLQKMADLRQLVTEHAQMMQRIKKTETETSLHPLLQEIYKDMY
How it was run: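 Tox21 library screened in GeneBLAzer PPARd UAS-bla HEK293H cells. After compound treatment at 37 C, a FRET-based beta-lactamase substrate was applied for 2 h and fluorescence recorded.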

[3] = qHTS assay to identify small molecule antagonists of the peroxisome proliferator-activated receptor delta (PPARd) signaling pathway - cell viability counter screen (AID 743213; active = well fitted curve in the direction sought with a large enough effect in the repeat runs; an effect the other way counts as inactive or inconclusive; also: nearly all actives have a fitted effect of over 50% in size)
How it was run: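 HEK293H PPARd UAS-bla cells, 5 h pre-incubation, compound + L165041 300 nM final, 17 h 37 C; B/G FRET substrate 2 h RT; then CellTiter-Glo 30 min RT, luminescence.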

[4] = qHTS assay to identify small molecule antagonists of the farnesoid-X-receptor (FXR) signaling pathway - cell viability counter screen (AID 743221; active = well fitted cell-killing curve with a large enough effect in the repeat runs, not every such curve was filed as active; also: nearly all actives have a fitted effect of over 50% in size)
How it was run: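 Here viability was scored by luminescence after CellTiter-Glo addition to wells already read for beta-lactamase. Prior treatment: compound plus CDCA (50 uM final), 16 h, 37 C, HEK 293T FXR-bla cells.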

[5] = qHTS assay to identify small molecule agonists of the vitamin D receptor (VDR) signaling pathway - cell viability counter screen (AID 743224; active = well fitted curve in the direction sought with a large enough effect in the repeat runs; an effect the other way counts as inactive or inconclusive; also: series mostly up to about 63 µM; nearly all actives have a fitted effect of over 50% in size)
How it was run: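 Cytotoxicity counter screen: VDR-bla cells, 16 h compound exposure at 37C, 5% CO2; CellTiter-Glo luminescence, 30 min RT, same wells as bla read.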

[6] = qHTS assay to identify small molecule antagonists of the vitamin D receptor (VDR) signaling pathway - cell viability counter screen (AID 743225; active = well fitted curve in the direction sought with a large enough effect in the repeat runs; an effect the other way counts as inactive or inconclusive; also: nearly all actives have a fitted effect of over 50% in size)
How it was run: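 Compounds were pinned onto VDR-bla HEK 293T cells together with 1-alpha,25-dihydroxyvitamin D3 at 3 nM final. After 16 h at 37C and 5% CO2 plus the reporter readout, cell viability was measured by CellTiter-Glo luminescence (30 min, room temperature).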

[7] = qHTS assay to identify small molecule agonists of the NFkB signaling pathway (AID 1159509; active = well fitted curve in the direction sought with a large enough effect in the signal ratio in the repeat runs, not every such curve was filed as active; the % refers to the signal ratio; also: series mostly up to about 61 µM)
How it was run: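 Pathway activation was measured in ME-180 cells stably expressing beta-lactamase under NF-kB response element control. Substrate cleavage was read as the 460/530 nm emission shift after 5 hr compound incubation.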

[8] = qHTS assay to identify small molecule agonists of the NFkB signaling pathway - cell viability counter screen (AID 1159515); also: series mostly up to about 61 µM; nearly all actives have a fitted effect of over 55% in size
How it was run: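 ME-180 NFkB-bla cells, 2,000/well; overnight attach; compound 5 hr, 37 C/5% CO2; LiveBLAzer substrate 1.5 hr RT; then CellTiter-Glo in same wells, 30 min RT, luminescence read.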

[9] = qHTS assay to identify small molecule agonists of the endoplasmic reticulum stress response signaling pathway (AID 1159516; active = well fitted activation curve with a large enough effect in the signal ratio in the repeat runs, not every such curve was filed as active; the % refers to the signal ratio)
How it was run: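 HeLa ESRE-bla reporter line; cpd 5 h, 37 C/5% CO2; LiveBLAzer B/G FRET substrate 2 h RT; ex 405, em 460/530 nm.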

[10] = qHTS assay to identify small molecule agonists of the endoplasmic reticulum stress response signaling pathway - cell viability counter screen (AID 1159517)
How it was run: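 In parallel with the ESRE reporter read, cytotoxicity was scored by CellTiter-Glo luminescence (30 min, room temperature) on HeLa ESRE-bla cells dosed for 5 hr.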

[11] = biological target: Nuclear receptor ROR-gamma (Homo sapiens) (UniProt P51449); experiment: qHTS assay to identify small molecule antagonists of the retinoid-related orphan receptor gamma (ROR-gamma) signaling pathway (AID 1159521; active = well fitted curve in the direction sought with a large enough effect in the repeat runs; an effect the other way counts as inactive or inconclusive; also: nearly all actives have a fitted effect of over 50% in size; also: potency is read from the fitted curve at half-maximal effect)
How it was run: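 Test compounds were applied to Tet-on RORγ CHO cells 2 h ahead of doxycycline hyclate (1 uM final). Luciferase reporter activity was quantified by luminescence after 16 h at 37 C and 5% CO2.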

[12] = qHTS assay to identify small molecule agonists of the AP-1 signaling pathway (AID 1159526)
[13] = qHTS assay to identify small molecule agonists of the farnesoid-X-receptor (FXR) signaling pathway - cell viability counter screen (AID 743218; active = well fitted curve in the direction sought with a large enough effect in the repeat runs; an effect the other way counts as inactive or inconclusive; also: nearly all actives have a fitted effect of over 45% in size)
How it was run: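 Luminescence from CellTiter-Glo, read after 30 min at RT, reports viability of GeneBLAzer FXR-UAS-bla HEK 293T cells treated 16 h with compounds in the wells used for the beta-lactamase reporter.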

[14] = biological target: Vitamin D3 receptor (Homo sapiens) (UniProt P11473); experiment: qHTS assay to identify small molecule agonists of the vitamin D receptor (VDR) signaling pathway (AID 743222)
Sequence of Vitamin D3 receptor (Homo sapiens) (P11473 whole entry, looked up): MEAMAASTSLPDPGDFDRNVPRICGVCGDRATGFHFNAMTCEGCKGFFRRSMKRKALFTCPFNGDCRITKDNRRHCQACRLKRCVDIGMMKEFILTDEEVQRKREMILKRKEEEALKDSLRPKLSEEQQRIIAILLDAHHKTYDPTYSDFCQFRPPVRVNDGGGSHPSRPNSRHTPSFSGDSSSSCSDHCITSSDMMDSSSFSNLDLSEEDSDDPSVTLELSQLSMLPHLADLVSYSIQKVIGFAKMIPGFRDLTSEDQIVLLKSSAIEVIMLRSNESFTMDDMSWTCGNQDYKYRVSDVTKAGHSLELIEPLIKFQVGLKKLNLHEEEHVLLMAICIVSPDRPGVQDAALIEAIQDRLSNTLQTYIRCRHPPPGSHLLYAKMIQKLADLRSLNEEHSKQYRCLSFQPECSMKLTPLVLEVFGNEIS
How it was run: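 Beta-lactamase reporter readout (LiveBLAzer B/G FRET, 2 h RT) in VDR-bla cells after 16 h compound treatment at 37C, 5% CO2; cells pre-incubated 4 h before pin transfer of DMSO solutions.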

[15] = biological target: Vitamin D3 receptor (Homo sapiens) (UniProt P11473); experiment: qHTS assay to identify small molecule antagonists of the vitamin D receptor (VDR) signaling pathway (AID 743223; active = well fitted inhibition curve with a large enough effect in the signal ratio in the repeat runs, not every such curve was filed as active; the % refers to the signal ratio)
How it was run: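 Inhibition of agonist-driven VDR signalling is scored in VDR-bla cells: 3 nM final 1alpha,25-dihydroxyvitamin D3 plus compound, 16 h at 37C, then beta-lactamase detection by FRET substrate fluorescence after 2 h.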

[16] = biological target: Peroxisome proliferator-activated receptor delta (Homo sapiens) (UniProt Q03181); experiment: qHTS assay to identify small molecule antagonists of the peroxisome proliferator-activated receptor delta (PPARd) signaling pathway (AID 743215; active = well fitted inhibition curve with a large enough effect in the signal ratio in the repeat runs, not every such curve was filed as active; the % refers to the signal ratio;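 also: cells stimulated with agonist L165041 at 300 nM final during compound exposure; series mostly up to about 62 µM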)
How it was run: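 HEK293H GeneBLAzer PPARd UAS-bla reporter cells; cpd + L165041 300 nM final, 17 h 37 C; LiveBLAzer B/G FRET substrate 2 h RT; fluorescence intensity read-out. Antagonist mode.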

[17] = biological target: Bile acid receptor (Homo sapiens) (UniProt Q96RI1); experiment: qHTS assay to identify small molecule antagonists of the farnesoid-X-receptor (FXR) signaling pathway (AID 743217; active = well fitted inhibition curve with a large enough effect in the signal ratio in the repeat runs, not every such curve was filed as active; the % refers to the signal ratio)
Sequence of Bile acid receptor (Homo sapiens) (Q96RI1 whole entry, looked up): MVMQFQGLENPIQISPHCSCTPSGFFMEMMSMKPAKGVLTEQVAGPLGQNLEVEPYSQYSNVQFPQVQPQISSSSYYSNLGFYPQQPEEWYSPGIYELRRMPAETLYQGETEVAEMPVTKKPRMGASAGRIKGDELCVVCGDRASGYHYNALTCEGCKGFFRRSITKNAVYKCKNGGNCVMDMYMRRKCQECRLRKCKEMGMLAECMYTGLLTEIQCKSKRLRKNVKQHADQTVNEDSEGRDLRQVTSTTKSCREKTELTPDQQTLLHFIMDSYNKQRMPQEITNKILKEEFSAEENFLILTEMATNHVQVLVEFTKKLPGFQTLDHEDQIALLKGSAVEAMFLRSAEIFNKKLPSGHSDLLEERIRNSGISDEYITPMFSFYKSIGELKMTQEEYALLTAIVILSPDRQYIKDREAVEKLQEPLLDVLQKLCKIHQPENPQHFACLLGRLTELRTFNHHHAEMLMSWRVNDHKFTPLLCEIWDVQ
How it was run: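 Read-out: beta-lactamase FRET fluorescence (LiveBLAzer B/G substrate, 2 h, room temperature) in GeneBLAzer FXR-UAS-bla HEK 293T cells. Compounds were co-dosed with 50 uM chenodeoxycholic acid (final) and incubated 16 h at 37 °C.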

[18] = biological target: Bile acid receptor (Homo sapiens) (UniProt Q96RI1); experiment: qHTS assay to identify small molecule agonists of the farnesoid-X-receptor (FXR) signaling pathway (AID 743220; active = well fitted activation curve with a large enough effect in the signal ratio in the repeat runs, not every such curve was filed as active; the % refers to the signal ratio)
How it was run: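 FXR-UAS-bla HEK 293T cells carrying a UAS-driven beta-lactamase reporter were plated for 5 h at 37C/5% CO2, then exposed to DMSO-dissolved Tox21 10K compounds for 16 h at 37C. A LiveBLAzer B/G FRET substrate was loaded for 2 h at room temperature before fluorescence reading.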

[19] = qHTS assay to identify small molecule antagonists of the retinoid-related orphan receptor gamma (ROR-gamma) signaling pathway - cell viability counter screen (AID 1159520; active = well fitted curve in the direction sought with a large enough effect in the repeat runs; an effect the other way counts as inactive or inconclusive; also: nearly all actives have a fitted effect of over 50% in size)
How it was run: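 Tet-on ROR gamma CHO cells were given compounds for 2 hr, then doxycycline hyclate at 1 uM final, and incubated 16 hr at 37 C. Viability was measured as ATP content by CellTiter-Glo luminescence.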

[20] = qHTS assay to identify small molecule agonists of the AP-1 signaling pathway - cell viability counter screen (AID 1159525); also: nearly all actives have a fitted effect of over 55% in size
How it was run: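 Same-well cytotoxicity counter screen of the Tox21 10K library in ME-180 cells. The readout is ATP-dependent luminescence after 5 h compound treatment. Data are normalised to DMSO and tetra n-octyl ammonium bromide controls.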

| SMILES | Potency [1] | outcome [2] | Potency [3] | Potency [4] | outcome [5] | outcome [6] | outcome [7] | outcome [8] | outcome [9] | outcome [10] | Potency [11] | Potency [12] | outcome [13] | outcome [14] | outcome [15] | outcome [16] | outcome [17] | outcome [18] | Potency [19] | outcome [20] |
| --- | --- | --- | --- | --- | --- | --- | --- | --- | --- | --- | --- | --- | --- | --- | --- | --- | --- | --- | --- | --- |
| O=C(O)/C=C/c1ccc(/C=C/C(=O)O)cc1 | inactive | inactive | inactive | inactive | inactive | inactive | inactive | inactive | inactive | inactive | inactive | inactive | – | – | – | – | – | – | – | – |
| CC(C)(O)c1ccccc1 | – | inactive | inactive | inactive | inactive | inactive | inactive | inactive | inactive | inactive | inactive | inactive | inactive | inactive | inactive | – | – | – | – | – |
| CCCC(=O)O[C@]1(C(=O)CCl)[C@@H](C)C[C@H]2[C@@H]3CCC4=CC(=O)C=C[C@]4(C)[C@@]3(F)C(=O)C[C@@]21C | inactive | inactive | inactive | inactive | inactive | – | inactive | inactive | inactive | – | 10.6 µM (active) | inactive | inactive | inactive | – | inactive | inactive | inactive | inactive | inactive |
| c1ccc(CCCc2ccccn2)cc1 | inactive | – | inactive | inactive | inactive | inactive | inactive | inactive | inactive | inactive | inactive | inactive | inactive | inactive | – | – | inactive | inactive | – | inactive |
| NC(=O)c1ncn([C@@H]2O[C@H](CO)[C@@H](O)[C@H]2O)c1N | inactive | – | inactive | inactive | inactive | inactive | inactive | inactive | inactive | inactive | inactive | inactive | inactive | inactive | inactive | – | – | – | – | inactive |
| N[C@@H](CS)C(=O)O | – | inactive | inactive | inactive | inactive | inactive | inactive | inactive | inactive | inactive | inactive | inactive | inactive | inactive | – | inactive | – | – | – | inactive |
| CCCCNc1ccccc1 | – | inactive | inactive | inactive | – | inactive | inactive | inactive | inactive | inactive | inactive | inactive | – | inactive | inactive | inactive | inactive | inactive | – | inactive |
| Cc1cc(C)cc(OCC2CNC(=O)O2)c1 (stereo unspecified) | – | inactive | inactive | inactive | – | – | inactive | inactive | inactive | inactive | inactive | inactive | – | inactive | inactive | – | inactive | inactive | – | – |
| OC/C=C/c1ccccc1 | – | inactive | inactive | inactive | inactive | – | inactive | inactive | inactive | inactive | – | inactive | inactive | inactive | inactive | – | – | – | inactive | – |
| CC(=O)c1ccc(C)cc1 | inactive | inactive | inactive | inactive | inactive | inactive | inactive | inactive | inactive | inactive | inactive | inactive | inactive | inactive | inactive | inactive | – | – | – | inactive |
| CCO[Si](CCCN=C=O)(OCC)OCC | – | inactive | inactive | inactive | inactive | – | inactive | inactive | inactive | inactive | inactive | inactive | inactive | inactive | inactive | – | – | – | – | inactive |
| CC(O)CN(CCCN(C)C)CCCN(C)C (stereo unspecified) | inactive | – | inactive | inactive | inactive | inactive | inactive | inactive | inactive | inactive | inactive | inactive | – | inactive | inactive | – | – | – | – | inactive |
| CC(C)CCCC(C)NCCC(C)C (stereo unspecified) | inactive | inactive | inactive | inactive | inactive | inactive | inactive | inactive | inactive | inactive | inactive | inactive | inactive | inactive | inactive | inactive | – | – | – | inactive |
| CC(C)COC(=O)C(C)C | – | inactive | inactive | inactive | inactive | – | inactive | inactive | inactive | inactive | inactive | inactive | inactive | inactive | inactive | – | inactive | inactive | – | inactive |
| O=Cc1ccccc1[N+](=O)[O-] | inactive | inactive | inactive | inactive | inactive | inactive | inactive | inactive | inactive | inactive | inactive | inactive | inactive | inactive | inactive | inactive | – | – | – | – |
| CCCOc1ccccc1-c1nc2n[nH]nc2c(=O)[nH]1 | – | – | – | inactive | inactive | inactive | inactive | inactive | inactive | inactive | inactive | inactive | – | – | – | – | – | inactive | – | inactive |
| CC(C)COC(=O)c1ccccc1O | inactive | inactive | inactive | inactive | inactive | inactive | inactive | inactive | inactive | inactive | inactive | inactive | inactive | inactive | inactive | inactive | – | – | – | inactive |
| O=C(O)c1ccccc1-c1ccc(C(F)(F)F)cc1 | inactive | inactive | inactive | inactive | inactive | inactive | inactive | inactive | inactive | inactive | inactive | inactive | inactive | inactive | – | inactive | inactive | inactive | – | inactive |
